From PubChem BioAssay AID2551 (National Center for Advancing Translational Sciences (NCATS), 2010) come the findings set out here.

Structures are written as SMILES. About 17,000 (5.5%) of roughly 310,000 compounds were called active. Not shown: some 11% with an inconclusive outcome. This is one part of a sample in which actives are shown more often than they occur. A number with no mark means an inactive call. Calls follow the shape of the dose curve; as a rule, active = well fitted inhibition curve with a large enough effect; inconclusive = small, poorly fitted or top-dose-only effect, or effect the other way; inactive = no such curve, though single readings can be large or run the other way.
% is scaled to controls: 0 for no effect and ±100 for the full control effect; potency is read from the fitted curve at half-maximal effect.

Sequence of Nuclear receptor ROR-gamma (Mus musculus) (P51450 whole entry, looked up, the tested form may be a part): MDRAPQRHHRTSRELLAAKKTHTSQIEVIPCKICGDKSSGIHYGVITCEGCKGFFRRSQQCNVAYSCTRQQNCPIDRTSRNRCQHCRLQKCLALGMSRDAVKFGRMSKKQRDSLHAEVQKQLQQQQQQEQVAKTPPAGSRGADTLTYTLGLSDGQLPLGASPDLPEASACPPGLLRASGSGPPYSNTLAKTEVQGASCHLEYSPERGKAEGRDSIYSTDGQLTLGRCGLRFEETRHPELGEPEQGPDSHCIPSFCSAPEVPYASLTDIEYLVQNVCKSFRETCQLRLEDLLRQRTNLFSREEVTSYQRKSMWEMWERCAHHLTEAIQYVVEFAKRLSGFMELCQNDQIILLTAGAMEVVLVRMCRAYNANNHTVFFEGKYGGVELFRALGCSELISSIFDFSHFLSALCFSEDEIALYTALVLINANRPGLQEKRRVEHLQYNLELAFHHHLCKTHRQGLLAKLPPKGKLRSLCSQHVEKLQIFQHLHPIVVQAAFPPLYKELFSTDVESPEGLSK

This test concerns the target Nuclear receptor ROR-gamma (Mus musculus) (UniProt P51450). The test is described as follows: qHTS for inhibitors of ROR gamma transcriptional activity. Also: nearly all actives have a fitted effect of over 60% in size. Particulars: Drosophila S2 Gal4-RORgamma UAS-luciferase reporter, 20 h; series mostly up to 53.6 µM; activity change, negative = inhibition: at the top concentration. The gist of the method:
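Luminescence from a UAS-regulated Photinus luciferase reporter in stably transfected Drosophila Schneider cells is measured; decreased signal marks ROR gamma inhibition. Fusion expression is induced by 700 uM copper sulfate for 20 hr.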
A general note: In qHTS, concentration-response curves come from the screen itself.
On to `COc1ccc(CNC(=O)CSc2n[nH]c(N)n2)cc1OC`, for which the “activity change, negative = inhibition” value is -19.3%.
Regarding `Cc1noc(C)c1C(=O)N1CCOCC1`, the “activity change, negative = inhibition” value was 2.89%.
Turning to `Cc1csc(=NC(=O)c2ccccc2)n1CCO`, the “activity change, negative = inhibition” value is -13.4%.
On to `O=C(N/N=C/c1ccco1)c1ccc(NC(=O)C2CC2)cc1`, for which the “activity change, negative = inhibition” value was 15%.
Same read-out and setting: for `COc1cccc(CNS(=O)(=O)c2ccc3c(c2)N(C(C)=O)CCS3)c1` the value was 29.6%; for `O=C(NC(=S)NC1CCS(=O)(=O)C1)c1cccc([N+](=O)[O-])c1` (stereo unspecified), -27.1%; for `CCN(CC)CCn1c(N)c(S(=O)(=O)c2ccccc2)c2nc3ccccc3nc21`, -4.59%.
Take `COc1ccc(S(=O)(=O)N2CCC(C(=O)N3CCCC3)CC2)cc1C`: the “activity change, negative = inhibition” value was 8.84%.
Regarding `Cc1cc(C)c2nc(NC(=O)c3ccc4c(c3)OCO4)sc2c1`, the Potency is 0.251 µM (active).
Regarding `Cn1c(NC(=O)c2ccccc2)nc2ccccc21`, the Potency is 1 µM (active).
Take `CCCc1nnc(NC(=O)c2cccs2)s1`: the “activity change, negative = inhibition” value was -40%.
With `O=C(CCC1CCCN(C(=O)c2ccc(F)c(F)c2)C1)N1CCN(c2ccccn2)CC1` (stereo unspecified), the “activity change, negative = inhibition” value is -0.263%.
Still for that read-out and setting: then `COc1ccc(NS(=O)(=O)c2cccc3nsnc23)cc1Cl`, with 20.8%.
Consider `COc1cc(C(=O)N/C(=C\c2cn(C)c3ccccc23)C(=O)N2CCOCC2)cc(OC)c1OC`, for which the “activity change, negative = inhibition” value was -8.8%.
The same measure, in the same setting: for `O=S(=O)(/N=C(/Nc1ccccn1)c1ccccc1)c1ccc(Cl)cc1` the value was 38.3%.
On to `COc1cc(C(=O)NCCOC(=O)c2cccc(N(C)C)c2)cc(OC)c1OC`, for which the “activity change, negative = inhibition” value was 0.0134%.
As for `O=C(CCCN1C(=O)/C(=C/c2ccccc2)SC1=S)Nc1ccc(O)cc1`, the Potency was 3.98 µM (active).
As to `CCn1ccnc1CN(C)C(=O)c1cc(COc2ccc(Cl)cc2OC)on1`, the “activity change, negative = inhibition” value was 30%.
On to `O=C1/C(=C\c2ccsc2)NC(=S)N1c1ccccc1`, for which the Potency was 7.08 µM (active).
Same read-out and setting: for `O=C(Nc1cccc(-c2nc3ccccc3[nH]2)c1)c1ccc(C(=O)Nc2cccc(-c3nc4ccccc4[nH]3)c2)cc1` the value was 2 µM (active).
For the compound `CC(=O)Nc1ccc(S(=O)(=O)N2CCC(C(=O)NC3CC3)CC2)cc1`, the “activity change, negative = inhibition” value is -24.5%.
Still for that read-out and setting: then `Cc1ccccc1-c1nc(CS(=O)(=O)CC(=O)NC(C)c2ccccc2)c(C)o1` (stereo unspecified), with 11.3%.
`O=C(c1ccc(S(=O)(=O)N2CCCC2)cc1)N1CCN(c2ccccc2F)CC1`: the “activity change, negative = inhibition” value was 5.53%.
Take `Cc1nccn1CC(=O)N/N=C/c1ccc(O)c(O)c1`: the “activity change, negative = inhibition” value is -18%.
Still for that read-out and setting: then `COc1ccc(OC)c(NC(=O)c2ccc3c(c2)C(=O)N(c2ccc(OC(C)=O)cc2)C3=O)c1`, with 1.31%; and `Cc1ccccc1N1CCN(CC(=O)NCc2ccc(Cl)cc2)CC1`, with 27.3%.
With `COCCCNC(=O)C1CC(=O)N(CCc2ccc(F)cc2)C1` (stereo unspecified), the “activity change, negative = inhibition” value is -0.388%.
With `Cc1nc2ccccc2n1CC(=O)N/N=C/c1cccnc1`, the “activity change, negative = inhibition” value was -11%.
With `COc1cccc(NC(=O)N2CCCC2C(=O)NC2CCCCC2)c1` (stereo unspecified), the “activity change, negative = inhibition” value was -5.05%.
Regarding `Cc1ccc(CN2CCC(n3nccc3NC(=O)CCCc3ccccc3)CC2)o1`, the “activity change, negative = inhibition” value was -40.9%.
In the case of `Cc1cccc(-n2c(C)cc(/C=N\NC(=O)c3cccs3)c2C)c1`, the Potency was 10 µM (active).
